Our source for the outcome and AC50 values is PubChem BioAssay (EPA / NIEHS).

Inconclusive results are not listed. Calls of active or inactive are those of the source. Rule for the calls, unless noted: active = hit-call score of the fitted dose curve at least 0.9, where 1 is the maximum; inconclusive = response in the unintended direction; inactive = score below 0.9.

A short description of assay [1]: TOX21_p53_BLA_p2_viability: Viability Assessment in the Tox21 HCT-116 p53 Agonism Beta-lactamase Assay, Phase 2 (AID 2283591).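 Note: compound exposure lasted 16 h at 37 °C; actives lower the ATP signal meaning cytotoxicity.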 In short, it runs like this: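 HCT116 p53-bla cells, 4000/well, dosed after 5 h plating (217-fold dilution of DMSO stocks) and incubated 16 h at 37C. Viability taken as cellular ATP by CellTiter-Glo luminescence after 30 min RT; signal loss marks cytotoxicity.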

Assay [2] can be described thus: TOX21_p53_BLA_p3_viability: Viability Assessment in the Tox21 HCT-116 p53 Agonism Beta-lactamase Assay, Phase 3 (AID 2283593).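 Note: cells exposed to compound for 16 h before reading.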 In short, it runs like this: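 HCT116 cells, 4000/well, dosed 5 h after plating by pin transfer (217-fold dilution from DMSO stock) and incubated 16 h at 37C, 5% CO2. Viability read as ATP luminescence with CellTiter-Glo after 30 min at room temperature.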

Assay [3] deals with Cellular tumor antigen p53 (Homo sapiens) (UniProt P04637). Put plainly: TOX21_p53_BLA_p3_ratio: Tox21 HCT-116 p53 Agonism Beta-lactamase Assay, Ratio, Phase 3 (AID 2283596). The procedure, abridged: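 Cells were seeded at 4000/well, rested 5 h at 37C, then dosed with DMSO compound solutions (217-fold dilution) for 16 h. CCF4-AM substrate was loaded for 2 h at room temperature, and the 460/530 nm emission ratio was fitted for gain of signal versus DMSO.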

The nature of assay [4]: TOX21_p53_BLA_p4_viability: Viability Assessment in the Tox21 HCT-116 p53 Agonism Beta-lactamase Assay, Phase 4 (AID 2283597).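 Note: hits lower the luminescence signal meaning cytotoxicity.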 The procedure, abridged: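 Cytotoxicity was inferred from loss of CellTiter-Glo luminescence. HCT116 cells had been dosed with compounds after 5 h plating, incubated 16 h at 37C and 5% CO2, and exposed to the CCF4-AM substrate for 2 h.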
The target of assay [5] is Cellular tumor antigen p53 (Homo sapiens) (UniProt P04637). Put plainly: TOX21_p53_BLA_p5_ratio: Tox21 HCT-116 p53 Agonism Beta-lactamase Assay, Ratio, Phase 5 (AID 2283599). In short, it runs like this: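 HCT-116 p53-bla cells (4000/well) plated 5 h, dosed with compound (217-fold DMSO dilution) for 16 h at 37 C; CCF4-AM substrate 2 h at room temperature. Activity is the 460/530 nm emission ratio (405 nm excitation), fitted in gain-of-signal direction versus DMSO.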

A short description of assay [6]: TOX21_p53_BLA_p5_viability: Viability Assessment in the Tox21 HCT-116 p53 Agonism Beta-lactamase Assay, Phase 5 (AID 2283600). The procedure, abridged: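 Luciferase-coupled ATP quantitation of cells treated for 16 h (37C, 5% CO2) with test chemicals delivered in DMSO via a 217-fold dilution; 4000 cells/well; reagent incubated 30 min at room temperature before luminescence reading.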

In assay [7] the target is Cellular tumor antigen p53 (Homo sapiens) (UniProt P04637). Description: TOX21_p53_BLA_p4_ratio: Tox21 HCT-116 p53 Agonism Beta-lactamase Assay, Ratio, Phase 4 (AID 2283601). The procedure, abridged: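 HCT-116 p53 beta-lactamase reporter cells (4000/well) preincubated 5 h, then compound (217-fold dilution of DMSO stock) for 16 h at 37C. CCF4-AM substrate added 2 h at room temperature; 460/530 nm emission ratio fitted upward versus DMSO.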

The nature of assay [8]: CCTE_Harrill_HTTr_Viability_MCF7: CCTE's 6-hour Cell Viability Assessment for the High-Throughput Transcriptomics (HTTr) Platform, in MCF-7 cells cultured in DMEM + 10% fetal bovine serum, Harrill Lab (AID 2284010; active = hit-call score of the fitted dose curve at least 0.9, where 1 is the maximum; inactive = score below 0.9). The procedure, abridged:
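Propidium iodide exclusion, imaged by high-content analysis, gauged viability after a six-hour exposure across eight concentrations. Cells were MCF-7 grown in DMEM with 10% fetal bovine serum; fits run in both directions against DMSO.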

Assay [9] can be described thus: CCTE_Harrill_HTTr_Apoptosis_MCF7: CCTE's 6-hour Apoptosis Assessment for the High-Throughput Transcriptomics (HTTr) Platform, in MCF-7 cells cultured in DMEM + 10% fetal bovine serum, Harrill Lab (AID 2284011; active = hit-call score of the fitted dose curve at least 0.9, where 1 is the maximum; inactive = score below 0.9). The procedure, abridged: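 MCF-7 cells in DMEM + 10% fetal bovine serum were exposed to chemicals for 6 hours over an eight-point dilution series. Caspase-3/7 activation was imaged by high content imaging with CellEvent Caspase 3/7 Green; bidirectional fitting used DMSO as baseline.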

A short description of assay [10]: CCTE_Harrill_HTTr_CellCount_MCF7: CCTE's Cell Proliferation Assessment for the High-Throughput Transcriptomics (HTTr) Platform, Harrill Lab (AID 2284012).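 Note: cells exposed to compound for six hours; intended direction is loss of nuclei count meaning fewer cells.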 The procedure, abridged: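 Cell count from high-content imaging of Hoechst-labeled nuclei serves as viability/growth readout. Chemicals were applied to MCF-7 cells in eight concentrations for six hours, with fitting in both directions relative to DMSO.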

The next assay concerns the target THRA (gene 7067) (UniProt P10827). Description: TOX21_TRA_COA_Antagonist_Followup_ratio: Tox21 Thyroid Hormone Receptor alpha Antagonism through Coactivator Recruitment Follow-Up Assay, Ratio (AID 2283953). In short, it runs like this: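 GST-TRα LBD 2.5 nM, BSA 0.10%, + cpd; then FITC-SRC-2 peptide 200 nM + Tb-anti-GST Ab 2 nM. TR-FRET ratio 520/495 nm. Norm: DMSO = 0%, T3 = 100%.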

A further assay concerns the target THRB (gene 7068) (UniProt P10828). Put plainly: TOX21_TRB_BLA_Antagonist_Followup_ratio: Tox21 Thyroid Hormone Receptor beta Antagonism Beta-lactamase (BLA) Follow-Up Assay, Ratio (AID 2283958). In short, it runs like this:
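Beta-lactamase reporter ratio (460/530 nm, CCF4-AM substrate, 2 h room temperature) was read in TRb-bla HEK293T cells after 18 h compound treatment (11 concentrations, triplicate) at 37C in 2% charcoal-stripped FBS medium. Loss of signal fitted against DMSO.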

Assay [11] is described as follows: TOX21_TRB_BLA_Antagonist_Followup_viability: Viability Assessment in the Tox21 Thyroid Hormone Receptor beta Antagonism Beta-lactamase (BLA) Follow-Up Assay (AID 2283961). In short, it runs like this:
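HEK293T cells stably expressing GAL4-DBD/human TRβ-LBD with UAS-bla reporter, 3,000 cells/well in phenol red-free DMEM, 2% charcoal-stripped FBS. Compounds at 11 concentrations in triplicate, 18 h at 37C/5% CO2; viability by CellTiter-Glo luminescence after 30 min at room temperature.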

A short description of assay [12]: TOX21_TR_RXR_BLA_Antagonist_Followup_viability: Viability Assessment in the Tox21 Thyroid Hormone Receptor beta Retinoid X Receptor alpha (RXRa) Antagonism Beta-lactamase (BLA) Follow-Up Assay (AID 2283979). The procedure, abridged:
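RXRa-bla HEK293T cells (2,500/well, phenol red-free DMEM, 2% charcoal-stripped FBS) were attached 5 h, then exposed to compounds at 11 concentrations in triplicate for 16 h at 37C. Viability measured by CellTiter-Glo ATP luminescence, bidirectional fitting versus DMSO.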

Cellular tumor antigen p53 (Homo sapiens), sequence (P04637 whole entry, looked up): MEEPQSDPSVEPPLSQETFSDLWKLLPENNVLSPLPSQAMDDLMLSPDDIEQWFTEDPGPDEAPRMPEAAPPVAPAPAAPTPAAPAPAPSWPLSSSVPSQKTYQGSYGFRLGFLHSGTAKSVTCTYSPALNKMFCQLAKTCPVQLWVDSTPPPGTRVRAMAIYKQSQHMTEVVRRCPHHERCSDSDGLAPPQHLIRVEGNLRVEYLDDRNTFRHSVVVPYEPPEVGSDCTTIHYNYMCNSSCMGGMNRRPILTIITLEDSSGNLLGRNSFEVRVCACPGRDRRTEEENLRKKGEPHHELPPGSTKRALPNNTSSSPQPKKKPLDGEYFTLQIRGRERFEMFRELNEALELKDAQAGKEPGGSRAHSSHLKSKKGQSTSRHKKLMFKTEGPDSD
THRA (gene 7067), sequence (P10827 whole entry, looked up, the tested form may be a part): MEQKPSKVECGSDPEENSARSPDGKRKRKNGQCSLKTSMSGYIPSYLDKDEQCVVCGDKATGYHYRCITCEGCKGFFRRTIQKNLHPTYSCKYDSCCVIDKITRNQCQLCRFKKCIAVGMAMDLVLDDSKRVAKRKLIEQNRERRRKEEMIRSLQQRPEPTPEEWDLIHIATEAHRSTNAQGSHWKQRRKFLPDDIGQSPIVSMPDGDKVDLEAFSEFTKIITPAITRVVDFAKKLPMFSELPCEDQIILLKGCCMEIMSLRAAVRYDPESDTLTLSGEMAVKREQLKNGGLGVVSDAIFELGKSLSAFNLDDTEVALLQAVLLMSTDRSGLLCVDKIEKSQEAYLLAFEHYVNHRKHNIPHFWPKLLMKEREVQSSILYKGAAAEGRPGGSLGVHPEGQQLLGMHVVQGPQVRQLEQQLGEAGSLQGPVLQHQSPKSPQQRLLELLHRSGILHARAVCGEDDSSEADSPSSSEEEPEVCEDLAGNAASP
THRB (gene 7068), sequence (P10828 whole entry, looked up): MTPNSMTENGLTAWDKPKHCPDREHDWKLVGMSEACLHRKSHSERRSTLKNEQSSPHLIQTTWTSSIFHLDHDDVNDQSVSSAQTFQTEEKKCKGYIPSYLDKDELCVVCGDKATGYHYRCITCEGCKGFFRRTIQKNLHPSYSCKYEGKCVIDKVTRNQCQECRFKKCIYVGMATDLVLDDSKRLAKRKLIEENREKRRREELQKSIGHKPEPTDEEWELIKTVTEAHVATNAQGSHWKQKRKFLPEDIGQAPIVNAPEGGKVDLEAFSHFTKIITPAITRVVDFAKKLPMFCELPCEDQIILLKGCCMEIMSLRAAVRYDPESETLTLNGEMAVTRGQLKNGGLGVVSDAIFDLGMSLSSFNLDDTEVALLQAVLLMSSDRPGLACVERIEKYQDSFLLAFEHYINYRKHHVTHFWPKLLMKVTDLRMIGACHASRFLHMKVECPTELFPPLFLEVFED

Take `COc1ccc(OC)c(NC(=O)CC(C)=O)c1`: the call in assay [1], in [2], in [3], in assay [4], in [5] and in assay [6] was inactive. Moreover, the outcome in assay [7] was inactive.
Take `NS(=O)(=O)c1cc(C2(O)NC(=O)c3ccccc32)ccc1Cl` (stereo not given): the molecule was called inactive in assay [1], in [2], in [3], in assay [4], in assay [5] and in [6]. Also, the outcome in [7] was inactive.
For the molecule `CCC(=O)O[C@]1(C(=O)SCF)[C@H](C)C[C@H]2[C@@H]3C[C@H](F)C4=CC(=O)C=C[C@]4(C)[C@@]3(F)[C@@H](O)C[C@@]21C`, the result in assay [1], in assay [2], in assay [3], in assay [4], in [5] and in assay [6] was inactive. Besides, the outcome in assay [7] was inactive.
Consider `CC(C(=O)O)c1cccc(C(=O)c2ccccc2)c1` (stereo not given), for which the molecule was classed as inactive in [1], in assay [2], in assay [3], in [4], in assay [5] and in assay [6]. Further, in [7], the outcome was inactive.
As a reminder, the AC50 is the concentration giving half of the maximal activity seen. For the molecule `CC(C)n1nc(-c2cc3cc(O)ccc3[nH]2)c2c(N)ncnc21`, the figures for the AC50 in [1], in assay [4] and in assay [5] were 23 µM (active), 11.6 µM (active) and 34.6 µM (active), respectively. Besides, the result in assay [2], in assay [3], in [6] and in assay [7] was inactive.
Turning to `CC(=NO)C(C)=NO`, the molecule was classed as inactive in [1], in assay [2], in assay [3], in [4], in assay [5] and in assay [6]. For the same molecule, the outcome in assay [7] was inactive.
Turning to `C=CC1=C(C(=O)O)N2C(=O)[C@@H](NC(=O)/C(=N\O)c3csc(N)n3)[C@H]2SC1` (stereo in doubt), the call in [1], in [2], in assay [3], in [4], in assay [5] and in assay [6] was inactive. In assay [7], the outcome was inactive.
On to `Cc1nc(C)c(C)nc1C`, for which the molecule was called inactive in assay [1], in assay [2], in assay [3], in assay [4], in assay [5] and in assay [6]. Further, the result in [8], in [9] and in assay [10] was inactive.
Consider `C[C@@H]1C[C@H]2[C@@H]3CCC4=CC(=O)C=C[C@]4(C)[C@@]3(Cl)[C@@H](O)C[C@]2(C)[C@@]1(OC(=O)c1ccco1)C(=O)CCl`, for which the molecule was called inactive in assay [1], in [2], in assay [3], in assay [4], in assay [5] and in [6]. For the same molecule, the result (in [7]; with THRA (gene 7067); with THRB (gene 7068); in assay [11]; in assay [12]) was inactive.
`OCCN1C[C@H](O)[C@@H](O)[C@H](O)[C@H]1CO`: the outcome in assay [1], in [2], in [3], in assay [4], in assay [5] and in assay [6] was inactive.
